Screening results: PubChem, National Center for Advancing Translational Sciences (NCATS)
Rows were chosen to be rich in hits. Some 3.7% of all compounds tested hit in one or more screens of this group.
S2 tox: cell viability loss in ATXN counter-screen; S2 cells (HEK-293 line with an ATXN2-luciferase reporter) viability, CellTiter-Fluor protease fluorescence, 24 h; Potency, µM (top dose mostly 56.7 µM), usual class: cytotoxic; hit rate 0.49% among 400,000; note: nearly all actives have a fitted effect of over 40% in size
ATXN2 expr inh: reduces ATXN2 reporter expression in HEK-293 cells | hit rate 0.72% among 360,000 | Potency, µM (highest dose often 57 µM), inactives show top-dose activity change, negative = inhibition, hits mostly inhibitors | HEK-293 ATXN2-luciferase reporter, luminescence, 24 h; note: % is set by controls: 0 for no effect and ±100 for the full control effect; nearly all actives have a fitted effect of over 55% in size
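qHTS (up to 57 uM final) was run with 24 h compound exposure of reporter cells at 37 °C. Each well was multiplexed: SteadyGlo luminescence measured ATXN2-luciferase expression after a fluorogenic Gly-Phe-AFC viability readout (25 uM final).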
GLP1R inv ag: acts as inverse agonist at human GLP-1 receptor | HEK293 GLP-1R CRE-luciferase, luminescence, 24 h; GLP-1R form is constitutively active | Potency, µM (series often up to 38.3 µM), for inactives: at the top dose activity change, negative = inhibition, hits mostly inhibitors | hit rate 1.6% among 410,000; note: % is set by controls: 0 for no effect and ±100 for the full control effect; nearly all actives have a fitted effect of over 55% in size
Target sequence (P43220 whole entry, looked up): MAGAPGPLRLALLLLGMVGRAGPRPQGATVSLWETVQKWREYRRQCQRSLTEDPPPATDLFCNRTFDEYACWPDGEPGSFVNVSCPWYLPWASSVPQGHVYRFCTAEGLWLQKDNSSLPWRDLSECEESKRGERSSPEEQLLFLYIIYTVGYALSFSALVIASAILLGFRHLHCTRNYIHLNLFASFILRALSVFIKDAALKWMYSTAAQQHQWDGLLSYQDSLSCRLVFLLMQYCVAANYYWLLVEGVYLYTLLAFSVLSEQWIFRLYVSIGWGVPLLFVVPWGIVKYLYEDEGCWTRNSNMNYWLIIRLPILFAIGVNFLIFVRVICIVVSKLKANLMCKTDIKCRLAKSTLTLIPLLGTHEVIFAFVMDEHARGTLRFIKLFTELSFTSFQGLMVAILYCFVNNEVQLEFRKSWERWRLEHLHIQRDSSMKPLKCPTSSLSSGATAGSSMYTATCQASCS
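Readout was luciferase luminescence, measured 12 min after detection reagent at room temperature. Beforehand, GLP-1R reporter HEK293 cells had sat 12 h, then received compounds for 24 hr at 37 deg C.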
GLP1R ag: GLP-1 receptor (human) agonism | P43220 | HEK293 GLP-1R CRE-luciferase, luminescence, 4-6 h; cells express a hypersensitive GLP-1R form | Potency, µM (highest dose often 45.6 µM), for the others: at the highest dose activation, hits mostly activators | hit rate 0.007% among 380,000 | AID 624172; note: % of control where 0% means no effect
TGFb SMAD3 inh: blocks TGF-b signaling | AID 588855 | HepG2 CAGA-GFP TGF-b/SMAD3 reporter, GFP fluorescence, 18 h; TGF-beta stimulated, 500 pg/mL final | hit rate 1.2% among 410,000 | Potency, µM (titrated, usually from 46.1 µM), for the others: at the highest dose activity, negative = inhibition, usual class: inhibitors; note: % is set by controls: 0 for no effect and ±100 for the full control effect; nearly all actives have a fitted effect of over 65% in size
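HEPG2 CAGA-GFP cells (1000/well, DMEM with 1% FBS) were pre-incubated 2 h at 37 degrees C, given compound by pin tool, then stimulated with TGF-beta at 500 pg/mL final for 18 h before per-cell GFP fluorescence imaging.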
HepG2 viability: kills HepG2 cells in TGF-b inhibitor counter-screen. HepG2 CAGA-GFP viability, ATP luminescence, 18 h. Potency, µM (series often up to 46.1 µM), for the others: at the top dose activity change, negative = cytotoxicity, usual class: cytotoxic. hit rate 0.76% among 410,000. AID 588856
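CellTiter-Glo luminescence gave cytotoxicity after 18 hours at 37 degrees C. The cells were HepG2 CAGA-GFP in 1% FBS DMEM, stimulated with 500 pg/mL TGF-beta after compound addition. %Activity was normalised to no-cell wells (complete cell-killing) and DMSO (no toxicity), and curves were fitted and classified.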
An asterisk follows results filed as active; i = inactive; ? = inconclusive; . = no result shown; [ ] = dose if it differs, or a comment. Calls come from the whole dose curve; as a rule, active = well fitted curve in the direction sought with a large enough effect; inconclusive = small, poorly fitted or top-dose-only effect, or another doubt; inactive = no such curve, though single readings can be large; an effect the other way counts as inactive or inconclusive. Potency is the fitted concentration of half-maximal effect.

SMILES | S2 tox | ATXN2 expr inh | GLP1R inv ag | GLP1R ag | TGFb SMAD3 inh | HepG2 viability
Cc1ccc(NC(=O)CNC(c2ccccc2)c2ccccc2)c(F)c1 | i | . | 11.2µM* | 8.4% | ? | -32.2%
C=C(C)CCC1(C)NC(=O)N(c2ccccc2)N1 (stereo not given) | i | -2.1% | 10µM* | 0.5% | 0.0% | -35.4%
CCOc1ccc(C2c3[nH]c4ccccc4c3CCN2C(=O)CSc2ccccc2)cc1 (stereo not given) | . | . | 5.01µM* | . | -14.9% | -6.9%
Cc1cc(N(C)C)c(C)cc1/C=C/c1ccnc2ccccc12 | . | . | . | . | -24.6% | -42.2%
Cc1ccc(CNC(=O)CSc2c(C(C)C)cnc3c2c(=O)n(C)c(=O)n3C)cc1 | . | . | 8.2% | . | -16.0% | -7.3%
COc1ccc(-c2ccc(OC)c([C@H]3[C@H]4C=CC[C@@H](C)[C@@H]4C(=O)N3Cc3ccccc3)c2)cc1OC | i | 3.4% | 24.4% | 9.1% | -5.4% | -0.6%
CC(=O)c1ccc(Nc2nc3c(S(=O)(=O)c4ccccc4)nnn3c3ccc(Cl)cc23)cc1 | i | 9.9% | -7.2% | . | -10.2% | -8.6%
COc1cc(-c2noc(C)c2/C=C/c2ccc(C(=O)O)cc2)cc(OC)c1OC | i | -3.0% | 14.5% | 8.3% | -0.6% | 1.4%
CN1CCC(N(C)C(=O)/C=C/c2cn(-c3ccccc3)nc2-c2cccs2)CC1 | ? | -31.0% | 5.62µM* | 20.1% | ? | -56.4%
Cc1ccc(/C=C2/CNC/C(=C/c3ccc(C)cc3)C2=O)cc1 | ? | ? | ? | -4.4% | 10µM* | -51.1%
COc1ccccc1C1CN(CC(=O)N[C@H]2CCCCNC2=O)Cc2ccccc2O1 (stereo not given in full) | i | . | . | . | . | .
COc1ccc(C2CC(=O)Oc3c(C(CCN4CCCC(C)C4)c4ccc(N(C)C)cc4)c(OC)cc(OC)c32)cc1 (stereo not given) | 8.91µM* | -0.8% | 9.2% | 6.4% | -6.2% | -22.4%
CCc1ccc(C=O)cc1 | . | . | . | . | -2.4% | -4.0%
COc1ccc(C(=O)Oc2c(Sc3ccccc3)c(C)nn2-c2ccccc2)c(OC)c1 | ? | ? | 12.6µM* | . | ? | -99.5%
CCN(CC)c1cc(C)c(/C=C/c2ccnc3ccccc23)cc1C | . | . | . | . | -28.2% | -62.7%
Cc1nc2ccc(C(=O)N3CCOc4ccc(CN5CCOCC5)cc4C3)cc2nc1C | i | . | . | . | . | .
Cc1cc(Cl)ccc1NC(=S)NCCCO | i | 8.2% | 21.2% | 0.5% | 0.6% | 1.0%
CCOC(=O)c1[nH]c(C)c(CCC(=O)Nc2cc(Cl)ccc2C)c1C | i | -0.1% | -1.8% | . | -4.5% | -28.3%
O=c1c2c([N+](=O)[O-])cc([N+](=O)[O-])cc2sn1Cc1ccccc1 | ? | ? | -14.2% | 10.8% | ? | 15.8µM*
CC(C)(C)N(Cc1ccccc1)C(=O)CCc1ccccc1 | i | . | 22.4µM* | 5.4% | 1.2% | -1.6%
CCOC(=O)C1=C[C@@H](C(C)(C)C)N(S(=O)(=O)c2ccc(C)cc2)[C@H]1c1ccccc1 | i | -11.1% | ? | -10.0% | ? | -24.8%
CCc1nc2c(OCc3ccc(Cl)cc3Cl)cccn2c1N(C)C(C)=O | . | 17.8µM* | ? | 8.3% | ? | -45.7%
CN1CCN(C2=C(NS(=O)(=O)c3cccs3)C(=O)c3ccccc3C2=O)CC1 | i | ? | -10.8% | 0.3% | ? | -27.0%
Cc1ccc(S(=O)(=O)CCC(=O)c2ccc(O)cc2O)cc1 | i | 21.6% | -48.2% | -17.5% | 11.2µM* | 11.2µM*
COc1ccc(CN2CC[C@H]3C=CC[C@@H](C(=O)N4CCN(c5ccccc5)CC4)[C@H]3C2=O)cc1OC | . | . | . | . | 1.2% | 9.4%
SMILES | S2 tox | ATXN2 expr inh | GLP1R inv ag | GLP1R ag | TGFb SMAD3 inh | HepG2 viability
COc1ccc(C(=O)N/N=C/c2ccccn2)cc1OC | i | -6.5% | 4.4%[7.66 µM] | 3.0% | 3.5% | -33.3%
C=C1C=C(C(F)F)n2ncc(C(=O)NCc3ccccc3)c2N1 | . | . | . | . | 20.2% | -3.5%
CC[C@H](c1ccccc1)c1noc(CCN(CC)CC)n1 | . | . | . | 6.1% | . | .
Cc1ccc(C(=O)N/N=C\c2ccc(-c3ccc(Cl)c(Cl)c3)o2)cn1 | ? | ? | ? | -4.9% | 11.2µM* | -96.2%
CCn1c(C(=O)N2CCCC(C(=O)N3CCN(c4cc(C)ccc4C)CC3)C2)cc2sccc21 (stereo not given) | . | . | 1.5% | . | i | -17.3%
COc1ccc(C(C(=O)NCc2ccccc2)N(C(=O)Cn2nnc3ccccc32)c2ccc(OC)cc2)cc1 (stereo not given) | . | . | -6.7% | . | -24.7% | -25.1%
COc1ccccc1-c1ccnc(-n2ncc(C(=O)N(C)C(C)c3nc(C)cs3)c2C2CC2)n1 (stereo not given) | i | . | . | . | . | .
CCOC(=O)c1c(S(=O)(=O)N2CCCC(C(=O)NCc3ccc(Cl)cc3)C2)c(C)n(C)c1C (stereo not given) | i | -10.8% | 0.6% | . | -12.4% | -11.6%
COc1cccc(-c2cnc3c(NC=O)cc(-c4cc(C)c(O)c(C)c4)cn23)c1 | ? | ? | ? | 20.8% | 16.3% | -19.5%
CCn1c(C(=O)NCc2cc(Br)ccc2OC)cc2oc3ccccc3c21 | . | . | -15.1% | . | . | -31.8%
CCN(CC)CC(=O)Nc1sc(C)cc1C(=O)c1ccc(C)cc1 | i | -8.3% | 10µM* | 2.4% | ? | 1.4%
O=c1oc2ccccc2cc1-c1ccc(O)cc1 | i | 64.4% | 33.3% | 2.3% | 3.4% | -2.6%
NC(=O)C1CCCN(Cc2ccc3c(c2)CN(Cc2cn[nH]c2-c2ccc(F)cc2)CCO3)C1 (stereo not given) | i | . | . | . | . | .
CC(=C/c1ccccc1)/C=N/NC(=O)c1nnn(-c2nonc2N)c1CN1CCC(C)CC1 | ? | -33.4% | 3.98µM* | 14.5% | -11.2% | -28.7%
CCOc1ccc(CCNC(=O)CS(=O)(=O)Cc2nc(-c3cccc(Cl)c3)oc2C)cc1 | i | -30.7% | ? | 0.8% | ? | -10.8%
Cc1ccc(-c2cc(C(=O)N3CCCC3)no2)cc1 | i | ? | 3.98µM* | -13.4% | -7.8% | -25.4%
CC(C)(Oc1ccc(Cl)cc1)C(=O)N(Cc1ccccc1)c1ccccn1 | i | 2.9% | 10µM* | -1.8% | -9.4% | -18.2%
Oc1ccc(Cl)cc1C1C=C(c2ccc3c(c2)OCO3)NC(c2ccc(C(F)(F)F)cc2)N1 (stereo not given) | . | . | . | . | 15.8µM* | -91.8%
